# From PubChem
# Rows were chosen to be rich in hits. Some 1.5% of all compounds tested hit in one or more screens of this group.
# E coli Lon inh: inhibitors of E. coli Lon protease | hit rate 0.42% among 360,000 | AID 602123 | inhibition, % at 7.94 µM | purified E. coli Lon protease, fluorescence polarization | P0A9M0; in the data active = inhibition above about 13%, passing the limit was not always enough
# MCL1 BIM primary: MCL1-BIM-BH3 interaction inhibition (human) | GST-MCL1 / FITC-Bim-BH3 fluorescence polarization | inhibition, % at 10.9 µM | hit rate 0.68% among 320,000;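 active = inhibition above the mean inhibition of all tested compounds plus 3 SD, set per campaign, cut at about 40% in these data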;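 note: higher means more loss of mP so more displacement of Bim peptide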
# MEX-5 binding: C. elegans MEX-5 TCR-2 RNA binding activity. Q9XUB2. MEX-5/FITC-TCR2 RNA binding, fluorescence polarization; active compounds read low. activity score (negative = inhibition of binding), % at 10 µM. hit rate 0.38% among 300,000. AID 1832;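 active = inhibition past about -25% in most replicates, and total fluorescence under double the plate's negative control median, limit read from the data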
# GLD-1 RNA inh: GLD-1-TGE RNA interaction inhibition (C. elegans) | Q17339 | purified GLD-1 + fluorescein TGE RNA, fluorescence polarization | inhibition, % at 5.96 µM | hit rate 0.44% among 320,000 | AID 2280;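 active = percent inhibition above a per-plate cutoff, the plate mean of test compounds plus 3 SD, cut at about 30% in these data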
# Target sequence (Q17339 whole entry, looked up): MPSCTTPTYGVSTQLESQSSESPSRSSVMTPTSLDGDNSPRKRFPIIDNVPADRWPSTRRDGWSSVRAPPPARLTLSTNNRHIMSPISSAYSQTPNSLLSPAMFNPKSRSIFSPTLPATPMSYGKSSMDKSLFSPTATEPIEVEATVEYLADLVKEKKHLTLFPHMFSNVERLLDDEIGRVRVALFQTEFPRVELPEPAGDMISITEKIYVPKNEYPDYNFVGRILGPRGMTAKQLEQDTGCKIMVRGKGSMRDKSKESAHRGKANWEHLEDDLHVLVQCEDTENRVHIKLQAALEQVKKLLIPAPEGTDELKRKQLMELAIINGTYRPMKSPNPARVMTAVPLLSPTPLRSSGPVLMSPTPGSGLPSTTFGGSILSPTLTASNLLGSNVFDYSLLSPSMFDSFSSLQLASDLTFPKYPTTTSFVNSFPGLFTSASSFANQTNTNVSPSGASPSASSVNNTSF
# Bcl-xL primary: inhibitors of human Bcl-xL; Q07817; hit rate 0.7% among 320,000; inhibition, % at 10.9 µM; GST-Bcl-xL / FITC-Bim BH3 peptide fluorescence polarization;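 active = inhibition above the mean of all tested compounds plus 3 SD, cutoff set per campaign, cut at about 30% in these data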;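 note: inhibitors lower millipolarization by displacing the labeled peptide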
# EBV gp42 inh: EBV gp42 inhibition; inhibition, % (tested at 21.74 µM); hit rate 0.42% among 220,000; Fluorescence polarization binding assay, mP read-out; in the data active = inhibition above about 50%
# Bcl-xL conf: counter-screen for MCL1 inhibitors: confirmation of human Bcl-xL inhibitors. inhibition, % at 10.9 µM. shares compounds with MCL1 BIM primary. AID 2166. GST-Bcl-xL / FITC-Bim BH3 peptide FP binding. hit rate 54% among 1,700;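 active = inhibition above a cutoff equal to the mean inhibition of all tested compounds plus 3 SD, cut at about 30% in these data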
# MCL1 inh confirm: MCL1-BIM-BH3 interaction inhibition, confirmation; shares compounds with MCL1 BIM primary; GST-MCL1 / FITC-Bim-BH3 fluorescence polarization; inhibition, % at 10.9 µM; hit rate 61% among 1,700; AID 2168;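 active = inhibition above the average of all tested compounds plus 3 SD, cut at about 40% in these data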
# A number is an active result; - = inactive; . = no result shown; + = active, no number.
SMILES,E coli Lon inh,MCL1 BIM primary,MEX-5 binding,GLD-1 RNA inh,Bcl-xL primary,EBV gp42 inh,Bcl-xL conf,MCL1 inh confirm
CC(C)OCCCn1c(=N)c(C(N)=S)cc2c(=O)n3ccccc3nc21,-,82,-,-,83,-,70,86
CCN(CC)c1ccc(C2Nc3cccc4cccc(c34)N2)cc1,-,-,-,-,-,.,.,.
Cc1ccccc1OCc1nnc(SCC(=O)NCc2ccco2)n1C,-,-,-,-,-,-,.,.
Cc1ccc(C2Nc3cccc4cccc(c34)N2)s1,-,61,-,-,51,-,-,-
Clc1ccc(CN(Cc2ccc(Cl)cc2)c2nn[nH]n2)cc1,-,-,-,-,-,-,.,.
COc1cccc(=O)c2c(C)n(CC(=O)c3ccccc3)c(C)c12,-,47,-,-,-,-,-,-
O=C(COc1ccccc1)OCc1cc(-c2ccco2)on1,-,-,.,-,-,.,.,.
CC1(C)CC(=O)C2=C(C1)Nc1ccccc1N=C2,.,106,-,63,91,-,-,-
COc1ccc(CC(=O)Nc2nc(OCCN3CCCC3=O)cnc2-c2cccc(C(F)(F)F)c2)cc1,-,.,.,.,.,.,.,.
O=C1Nc2ccccc2C1C(C[N+](=O)[O-])c1ccccc1 (configuration not stated),-,-,-,-,-,.,.,.
CC(=O)Nc1ccc(NC(=O)C(C)OC(=O)/C(C#N)=C/c2ccc(N(C)C)cc2)cc1 (configuration not stated),-,+,-26,136,+,.,165,191
O=C(/C=C/c1ccco1)NC(=S)Nc1cccc(C(=O)O)c1,-,61,-34,-,37,.,31,52
CCC(C)[C@H](NC(=O)C1CC(=O)N(c2ccc(OC)cc2)C1)C(=O)NC1CCCC1 (some centres not stated),-,-,-,-,-,.,.,.
O=C(c1nc2ccccn2c1CN1CCC(Cc2ccccc2)CC1)N1CCCC1,-,-,-,-,-,-,.,.
N#Cc1c(SCC(=O)Nc2nncs2)sc2c(O)cc(=O)[nH]c12,-,70,-,-,34,.,-,53
COc1ccc(NC(=O)c2cc3ccccc3o2)cn1,-,-,-,-,-,.,.,.
C/C(=C\c1ccccc1)C1Nc2cccc3cccc(c23)N1,.,41,.,-,-,.,-,-
COc1ccccc1OCc1nnc(SCC(=O)NCc2ccco2)n1Cc1ccco1,-,46,-,-,-,-,-,-
Fc1ccc(C2Nc3cccc4cccc(c34)N2)cc1,-,41,-,-,-,.,-,-
O=C1NC(=O)C(c2ccccc2[N+](=O)[O-])=C1Nc1ccc(O)c(Cl)c1,-,50,-,-,-,.,-,-
COc1ccc(NC(=O)c2ccco2)cn1,-,75,-,60,70,.,64,86
Cc1ccc(N(CCC#N)C(=O)COC(=O)C2CCN(S(=O)(=O)c3ccc(C)c(C)c3)CC2)cc1,-,-,-,-,-,.,.,.
Cc1ccc(SCc2cc(=O)n3ccsc3n2)c(C)c1,.,-,-,-,-,-,.,.
COc1cc(NC(=O)c2ccc(Br)cc2)c(OC)cc1NC(=O)c1ccccc1,-,-,-,-,-,.,.,.
Cc1cc(C)c2nc(-c3ccccn3)cc(C(=O)Nc3ccc(S(=O)(=O)Nc4onc(C)c4C)cc3)c2c1,-,41,-,-,-,-,30,79
COc1ccc(C(CNC(=O)COc2cc(C)c(Cl)c(C)c2)N2CCCCC2)cc1 (configuration not stated),-,-,-,-,-,.,.,.
Cc1ccc2[nH]c3ccccc3c(=O)c2c1,-,-,-,-,-,.,.,.
